Experimental data published in publication PMC7862700, “An all-to-all approach to the identification of sequence-specific readers for epigenetic DNA modifications on cytosine”.

Columns and labels:
Assay in all cases: DAPPL (digital affinity profiling via proximity ligation, sequencing); 10 mM Tris-HCl pH 7.5, 50 mM NaCl, 1 mM DTT, 4% glycerol, room temperature, 30 min; GST-TFs on glutathione beads, 16-mer random dsDNA library, 0.1% formaldehyde crosslink after washing; high values mean tight binding
FLI1 = biological target: T1, FLI1 (Homo sapiens, UniProt Q01543 1-452); conditions: protein: recombinant; tags: N-terminal GST; dsDNA, one strand shown
T1 sequence: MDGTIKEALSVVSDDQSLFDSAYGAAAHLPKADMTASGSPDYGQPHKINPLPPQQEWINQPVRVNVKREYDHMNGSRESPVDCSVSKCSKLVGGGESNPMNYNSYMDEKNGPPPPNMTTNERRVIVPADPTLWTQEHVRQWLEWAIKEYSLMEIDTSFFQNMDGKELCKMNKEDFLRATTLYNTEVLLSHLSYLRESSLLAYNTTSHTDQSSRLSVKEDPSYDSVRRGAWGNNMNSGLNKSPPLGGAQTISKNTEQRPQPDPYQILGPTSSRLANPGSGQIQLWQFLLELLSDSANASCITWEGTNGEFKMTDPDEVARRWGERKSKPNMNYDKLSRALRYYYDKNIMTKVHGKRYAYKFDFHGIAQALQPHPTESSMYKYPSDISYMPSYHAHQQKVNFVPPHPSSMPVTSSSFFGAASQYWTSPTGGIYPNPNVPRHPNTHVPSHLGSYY
Outline: (§1)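 The binding signal reported is, for every hexamer, its read frequency for a factor over its read frequency for the tag-only sample. Reads came from pools of yeast-expressed, GST-fused human transcription factors on glutathione beads, barcoded with DNA and mixed with that sample, which were incubated with 200 nmole of a random double-stranded 16-mer DNA library in Tris/NaCl/DTT/glycerol buffer at room temperature for 30 min. After washing, the pools were crosslinked with 0.1% formaldehyde, proximity-ligated with BsaI/T4 ligase for 1 h at 37 °C, PCR-amplified and sequenced on an Illumina NextSeq500.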

ELK1 = biological target: T2, ELK1 (Homo sapiens, UniProt P19419 1-428); conditions: protein: recombinant; tags: N-terminal GST; dsDNA, one strand shown
T2 sequence: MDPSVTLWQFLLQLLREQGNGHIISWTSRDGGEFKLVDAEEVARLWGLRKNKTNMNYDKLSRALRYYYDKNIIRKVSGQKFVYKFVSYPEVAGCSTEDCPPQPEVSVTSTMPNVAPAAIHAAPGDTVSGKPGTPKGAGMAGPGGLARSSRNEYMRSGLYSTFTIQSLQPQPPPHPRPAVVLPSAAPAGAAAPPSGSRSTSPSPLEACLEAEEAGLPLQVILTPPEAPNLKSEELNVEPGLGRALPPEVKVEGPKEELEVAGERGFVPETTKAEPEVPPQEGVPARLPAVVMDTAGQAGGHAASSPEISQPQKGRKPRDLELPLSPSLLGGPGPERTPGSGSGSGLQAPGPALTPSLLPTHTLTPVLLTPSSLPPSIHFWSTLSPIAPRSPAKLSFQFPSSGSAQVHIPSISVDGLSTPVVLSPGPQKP
Outline: as §1

GABPA = biological target: T3, GABPA (Homo sapiens, UniProt Q06546 1-454); conditions: protein: recombinant; tags: N-terminal GST; dsDNA, one strand shown
T3 sequence: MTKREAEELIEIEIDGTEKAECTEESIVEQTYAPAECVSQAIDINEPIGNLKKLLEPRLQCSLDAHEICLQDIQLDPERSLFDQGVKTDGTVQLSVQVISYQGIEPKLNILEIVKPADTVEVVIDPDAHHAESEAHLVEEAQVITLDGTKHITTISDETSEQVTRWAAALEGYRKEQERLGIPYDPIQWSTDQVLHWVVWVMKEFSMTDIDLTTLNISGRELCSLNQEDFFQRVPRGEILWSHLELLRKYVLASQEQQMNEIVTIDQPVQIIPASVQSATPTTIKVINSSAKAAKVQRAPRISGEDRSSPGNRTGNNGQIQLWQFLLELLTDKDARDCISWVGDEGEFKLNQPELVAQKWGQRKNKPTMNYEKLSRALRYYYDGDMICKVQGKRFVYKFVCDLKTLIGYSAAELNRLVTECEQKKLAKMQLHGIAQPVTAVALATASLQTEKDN
Outline: as §1

ERG = biological target: T4, ERG (Homo sapiens, UniProt P11308 1-479); conditions: protein: recombinant; tags: N-terminal GST; dsDNA, one strand shown
T4 sequence: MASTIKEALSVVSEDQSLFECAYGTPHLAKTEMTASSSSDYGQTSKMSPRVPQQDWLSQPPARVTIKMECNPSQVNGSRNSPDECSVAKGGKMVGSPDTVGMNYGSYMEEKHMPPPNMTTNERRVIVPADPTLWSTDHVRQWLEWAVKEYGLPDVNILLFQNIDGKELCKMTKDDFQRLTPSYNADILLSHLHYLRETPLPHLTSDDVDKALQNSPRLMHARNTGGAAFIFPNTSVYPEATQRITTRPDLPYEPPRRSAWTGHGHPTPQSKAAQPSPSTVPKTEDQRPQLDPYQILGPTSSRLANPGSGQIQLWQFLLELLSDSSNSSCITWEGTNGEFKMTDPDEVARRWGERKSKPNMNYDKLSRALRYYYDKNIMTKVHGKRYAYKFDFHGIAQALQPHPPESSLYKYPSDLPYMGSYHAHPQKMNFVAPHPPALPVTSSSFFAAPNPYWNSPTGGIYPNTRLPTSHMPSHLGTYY
Outline: as §1

ELF1 = ELF1 (Homo sapiens, UniProt P32519 1-619); conditions: protein: recombinant; tags: N-terminal GST; dsDNA, one strand shown
ELF1, sequence (P32519 whole entry): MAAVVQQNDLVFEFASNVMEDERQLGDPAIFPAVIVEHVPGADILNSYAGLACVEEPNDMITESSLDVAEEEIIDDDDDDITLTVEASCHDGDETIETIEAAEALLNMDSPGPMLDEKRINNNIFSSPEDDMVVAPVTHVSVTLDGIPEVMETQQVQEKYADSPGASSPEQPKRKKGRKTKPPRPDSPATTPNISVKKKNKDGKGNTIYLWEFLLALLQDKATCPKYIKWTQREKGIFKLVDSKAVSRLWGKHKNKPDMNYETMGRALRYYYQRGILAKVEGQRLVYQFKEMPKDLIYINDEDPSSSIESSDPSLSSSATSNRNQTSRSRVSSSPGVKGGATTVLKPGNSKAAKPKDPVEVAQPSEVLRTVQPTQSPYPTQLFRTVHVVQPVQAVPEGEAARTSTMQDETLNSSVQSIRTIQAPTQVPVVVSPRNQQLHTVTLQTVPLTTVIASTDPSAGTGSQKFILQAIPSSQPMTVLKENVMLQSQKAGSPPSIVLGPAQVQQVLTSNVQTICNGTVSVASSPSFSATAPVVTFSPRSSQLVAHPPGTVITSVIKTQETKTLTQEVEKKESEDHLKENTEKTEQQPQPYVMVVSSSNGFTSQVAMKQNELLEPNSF
Outline: as §1

EHF = biological target: T5, EHF (Homo sapiens, UniProt Q9NZC4 1-300); conditions: protein: recombinant; tags: N-terminal GST; dsDNA, one strand shown
T5 sequence: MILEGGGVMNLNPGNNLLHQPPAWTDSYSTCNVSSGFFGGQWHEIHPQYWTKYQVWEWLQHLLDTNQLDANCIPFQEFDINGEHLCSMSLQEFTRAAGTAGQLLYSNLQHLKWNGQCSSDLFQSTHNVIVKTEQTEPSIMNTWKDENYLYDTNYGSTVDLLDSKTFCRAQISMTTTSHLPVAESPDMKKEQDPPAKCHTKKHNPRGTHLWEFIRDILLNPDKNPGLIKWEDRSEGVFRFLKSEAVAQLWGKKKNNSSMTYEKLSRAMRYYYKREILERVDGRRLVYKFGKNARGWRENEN
Outline: as §1

SPI1 = SPI1 (Homo sapiens, UniProt P17947 1-270); conditions: protein: recombinant; tags: N-terminal GST; dsDNA, one strand shown
Outline: as §1

SPIB = SPIB (Homo sapiens, UniProt Q01892 1-262); conditions: protein: recombinant; tags: N-terminal GST; dsDNA, one strand shown
SPIB, sequence (Q01892 whole entry): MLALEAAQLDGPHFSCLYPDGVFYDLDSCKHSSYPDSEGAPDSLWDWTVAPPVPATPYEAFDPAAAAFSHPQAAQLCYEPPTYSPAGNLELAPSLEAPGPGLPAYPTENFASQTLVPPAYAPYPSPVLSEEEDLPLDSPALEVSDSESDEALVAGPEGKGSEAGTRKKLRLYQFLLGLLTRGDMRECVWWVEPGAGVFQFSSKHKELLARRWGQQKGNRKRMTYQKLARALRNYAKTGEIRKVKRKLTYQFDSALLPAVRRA
Outline: as §1

ELK3 = biological target: T6, ELK3 (Homo sapiens, UniProt P41970 1-407); conditions: protein: recombinant; tags: N-terminal GST; dsDNA, one strand shown
T6 sequence: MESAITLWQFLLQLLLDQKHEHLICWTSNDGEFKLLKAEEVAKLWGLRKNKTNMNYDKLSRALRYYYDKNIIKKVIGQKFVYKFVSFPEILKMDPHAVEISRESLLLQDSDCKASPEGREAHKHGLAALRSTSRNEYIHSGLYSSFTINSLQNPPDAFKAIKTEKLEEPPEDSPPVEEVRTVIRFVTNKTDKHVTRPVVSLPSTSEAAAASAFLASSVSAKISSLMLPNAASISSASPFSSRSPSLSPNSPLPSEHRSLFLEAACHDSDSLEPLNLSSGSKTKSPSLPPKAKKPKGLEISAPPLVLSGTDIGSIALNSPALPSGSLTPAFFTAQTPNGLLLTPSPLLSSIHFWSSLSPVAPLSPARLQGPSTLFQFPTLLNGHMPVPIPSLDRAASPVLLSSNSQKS
Outline: as §1

FEV = biological target: T7, FEV (Homo sapiens, UniProt Q99581 1-238); conditions: protein: recombinant; tags: N-terminal GST; dsDNA, one strand shown
T7 sequence: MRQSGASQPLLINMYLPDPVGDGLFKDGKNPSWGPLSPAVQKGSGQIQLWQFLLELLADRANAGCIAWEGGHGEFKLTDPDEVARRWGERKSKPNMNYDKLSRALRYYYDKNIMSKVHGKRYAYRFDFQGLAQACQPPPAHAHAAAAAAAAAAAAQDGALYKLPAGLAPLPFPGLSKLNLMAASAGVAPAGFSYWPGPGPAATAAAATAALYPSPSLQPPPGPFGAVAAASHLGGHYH
Outline: as §1

ETV5 = ETV5 (Homo sapiens, UniProt P41161 1-510); conditions: protein: recombinant; tags: N-terminal GST; dsDNA, one strand shown
ETV5, sequence (P41161 whole entry): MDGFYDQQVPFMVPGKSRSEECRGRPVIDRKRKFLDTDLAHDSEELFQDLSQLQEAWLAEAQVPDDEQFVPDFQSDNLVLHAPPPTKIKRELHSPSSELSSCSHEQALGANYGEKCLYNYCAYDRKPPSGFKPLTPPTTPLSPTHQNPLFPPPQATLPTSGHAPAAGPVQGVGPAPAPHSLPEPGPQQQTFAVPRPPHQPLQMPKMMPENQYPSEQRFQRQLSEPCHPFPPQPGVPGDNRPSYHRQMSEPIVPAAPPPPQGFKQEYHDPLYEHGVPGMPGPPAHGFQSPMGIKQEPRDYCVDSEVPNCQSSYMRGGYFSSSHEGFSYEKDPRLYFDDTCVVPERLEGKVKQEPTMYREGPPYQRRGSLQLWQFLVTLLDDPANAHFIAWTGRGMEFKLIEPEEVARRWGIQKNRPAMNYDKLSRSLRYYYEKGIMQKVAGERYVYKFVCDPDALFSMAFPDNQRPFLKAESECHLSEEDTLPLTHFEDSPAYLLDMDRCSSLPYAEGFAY
Outline: as §1

HSF1 = HSF1 (Homo sapiens, UniProt Q00613 1-529); conditions: protein: recombinant; tags: N-terminal GST; chain copies: 3; dsDNA, one strand shown
HSF1, sequence (Q00613 whole entry): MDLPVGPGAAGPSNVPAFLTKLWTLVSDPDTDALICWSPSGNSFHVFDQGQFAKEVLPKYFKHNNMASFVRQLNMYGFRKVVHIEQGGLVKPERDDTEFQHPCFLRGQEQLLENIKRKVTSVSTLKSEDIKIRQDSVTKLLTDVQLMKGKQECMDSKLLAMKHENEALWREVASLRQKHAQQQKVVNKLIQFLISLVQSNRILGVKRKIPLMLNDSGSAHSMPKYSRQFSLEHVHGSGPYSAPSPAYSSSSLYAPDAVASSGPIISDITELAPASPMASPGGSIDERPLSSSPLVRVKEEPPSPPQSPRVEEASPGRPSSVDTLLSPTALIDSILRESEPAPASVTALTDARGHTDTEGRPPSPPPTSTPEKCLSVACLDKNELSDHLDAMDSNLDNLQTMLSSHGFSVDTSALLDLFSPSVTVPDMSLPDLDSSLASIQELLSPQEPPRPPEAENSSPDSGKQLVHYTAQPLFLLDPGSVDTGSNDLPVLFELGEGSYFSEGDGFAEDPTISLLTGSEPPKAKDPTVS
Outline: as §1

SPIC = biological target: T8, SPIC (Homo sapiens, UniProt Q8N5J4 1-248); conditions: protein: recombinant; tags: N-terminal GST; dsDNA, one strand shown
T8 sequence: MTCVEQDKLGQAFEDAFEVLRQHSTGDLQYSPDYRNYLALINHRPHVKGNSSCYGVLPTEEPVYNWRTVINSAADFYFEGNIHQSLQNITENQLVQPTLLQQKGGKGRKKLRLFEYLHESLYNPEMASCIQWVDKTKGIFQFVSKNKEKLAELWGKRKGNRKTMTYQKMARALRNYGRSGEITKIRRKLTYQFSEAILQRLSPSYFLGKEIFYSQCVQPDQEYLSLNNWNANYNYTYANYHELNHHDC
Outline: as §1

ELF4 = ELF4 (Homo sapiens, UniProt Q99607 1-663); conditions: protein: recombinant; tags: N-terminal GST; dsDNA, one strand shown
ELF4, sequence (Q99607 whole entry): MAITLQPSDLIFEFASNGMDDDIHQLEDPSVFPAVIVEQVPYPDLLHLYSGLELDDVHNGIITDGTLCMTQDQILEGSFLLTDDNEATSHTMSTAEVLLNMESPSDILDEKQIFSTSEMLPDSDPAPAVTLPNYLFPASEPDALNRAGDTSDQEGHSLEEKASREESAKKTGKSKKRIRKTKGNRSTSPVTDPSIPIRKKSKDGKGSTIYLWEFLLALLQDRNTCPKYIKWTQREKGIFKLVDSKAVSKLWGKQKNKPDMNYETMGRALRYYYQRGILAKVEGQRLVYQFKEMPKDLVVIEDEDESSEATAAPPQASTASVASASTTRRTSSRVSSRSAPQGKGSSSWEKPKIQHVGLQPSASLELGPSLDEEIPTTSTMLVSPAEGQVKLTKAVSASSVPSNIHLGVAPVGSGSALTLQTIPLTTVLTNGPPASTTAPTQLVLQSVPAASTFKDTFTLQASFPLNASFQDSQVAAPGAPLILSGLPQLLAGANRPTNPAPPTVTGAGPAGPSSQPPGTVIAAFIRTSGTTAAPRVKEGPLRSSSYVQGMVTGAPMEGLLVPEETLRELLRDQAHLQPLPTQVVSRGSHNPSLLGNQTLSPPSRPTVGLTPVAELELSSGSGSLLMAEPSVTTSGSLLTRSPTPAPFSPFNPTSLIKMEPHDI
Outline: as §1

ELK4 = biological target: T9, ELK4 (Homo sapiens, UniProt P28324-2 1-405); conditions: protein: recombinant; tags: N-terminal GST; dsDNA, one strand shown
T9 sequence: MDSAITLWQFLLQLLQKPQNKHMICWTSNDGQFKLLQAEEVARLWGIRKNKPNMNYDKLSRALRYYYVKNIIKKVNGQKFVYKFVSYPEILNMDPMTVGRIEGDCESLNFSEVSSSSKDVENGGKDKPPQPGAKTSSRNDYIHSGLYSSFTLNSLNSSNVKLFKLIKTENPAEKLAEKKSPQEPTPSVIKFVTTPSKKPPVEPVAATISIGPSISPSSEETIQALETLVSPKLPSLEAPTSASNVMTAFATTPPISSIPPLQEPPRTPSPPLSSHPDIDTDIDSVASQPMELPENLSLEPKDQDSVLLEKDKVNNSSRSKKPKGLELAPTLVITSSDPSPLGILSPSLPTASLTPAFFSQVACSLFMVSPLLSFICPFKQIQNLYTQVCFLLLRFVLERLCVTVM
Outline: as §1

ETV2 = biological target: T10, ETV2 (Homo sapiens, UniProt O00321 1-342); conditions: protein: recombinant; tags: N-terminal GST; dsDNA, one strand shown
T10 sequence: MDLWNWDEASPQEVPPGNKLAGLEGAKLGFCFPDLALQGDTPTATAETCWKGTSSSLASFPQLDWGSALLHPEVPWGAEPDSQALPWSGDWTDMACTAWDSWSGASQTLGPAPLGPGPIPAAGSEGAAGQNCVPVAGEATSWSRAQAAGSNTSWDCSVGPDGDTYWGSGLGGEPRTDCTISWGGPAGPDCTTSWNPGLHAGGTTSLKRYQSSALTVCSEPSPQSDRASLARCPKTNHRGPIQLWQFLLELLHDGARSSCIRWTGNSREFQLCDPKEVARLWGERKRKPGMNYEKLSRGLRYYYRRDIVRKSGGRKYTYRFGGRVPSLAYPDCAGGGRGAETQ
Outline: as §1

ELF3 = biological target: T11, ELF3 (Homo sapiens, UniProt P78545 1-371); conditions: protein: recombinant; tags: N-terminal GST; dsDNA, one strand shown
T11 sequence: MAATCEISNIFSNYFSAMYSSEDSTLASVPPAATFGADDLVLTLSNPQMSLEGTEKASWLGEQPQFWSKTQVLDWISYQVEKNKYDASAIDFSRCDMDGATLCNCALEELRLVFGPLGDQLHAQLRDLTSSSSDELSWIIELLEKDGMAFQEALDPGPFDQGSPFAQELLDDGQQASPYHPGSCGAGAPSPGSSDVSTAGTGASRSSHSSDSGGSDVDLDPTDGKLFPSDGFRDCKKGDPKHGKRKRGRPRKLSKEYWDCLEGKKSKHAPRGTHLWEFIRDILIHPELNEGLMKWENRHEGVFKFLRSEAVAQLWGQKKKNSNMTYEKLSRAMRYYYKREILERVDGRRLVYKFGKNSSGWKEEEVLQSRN
Outline: as §1

ETV1 = ETV1 (Homo sapiens, UniProt P50549 1-477); conditions: protein: recombinant; tags: N-terminal GST; dsDNA, one strand shown
ETV1, sequence (P50549 whole entry): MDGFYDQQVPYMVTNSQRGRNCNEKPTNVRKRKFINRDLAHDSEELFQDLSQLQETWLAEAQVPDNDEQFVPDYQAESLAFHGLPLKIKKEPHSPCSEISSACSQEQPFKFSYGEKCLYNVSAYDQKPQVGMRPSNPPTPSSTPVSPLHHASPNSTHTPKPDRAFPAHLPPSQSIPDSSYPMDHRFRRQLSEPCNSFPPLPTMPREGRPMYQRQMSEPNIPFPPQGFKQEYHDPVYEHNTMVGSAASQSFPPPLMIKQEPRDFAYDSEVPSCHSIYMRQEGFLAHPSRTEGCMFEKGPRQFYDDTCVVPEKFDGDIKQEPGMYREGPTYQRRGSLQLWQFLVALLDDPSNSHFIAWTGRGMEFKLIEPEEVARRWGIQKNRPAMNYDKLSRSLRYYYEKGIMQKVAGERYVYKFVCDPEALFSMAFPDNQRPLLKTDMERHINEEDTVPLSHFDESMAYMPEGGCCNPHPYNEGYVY
Outline: as §1

GGTTCC
binding signal (FLI1): 1.52 fold enrichment (6-mer frequency, TF over GST control) | binding signal (ELK1): 1.64 fold enrichment (6-mer frequency, TF over GST control) | binding signal (GABPA): 1.37 fold enrichment (6-mer frequency, TF over GST control) | binding signal (ERG): 1.54 fold enrichment (6-mer frequency, TF over GST control) | binding signal (ELF1): 1.53 fold enrichment (6-mer frequency, TF over GST control) | binding signal (EHF): 1.59 fold enrichment (6-mer frequency, TF over GST control) | binding signal (SPI1): 1.75 fold enrichment (6-mer frequency, TF over GST control) | binding signal (SPIB): 1.59 fold enrichment (6-mer frequency, TF over GST control) | binding signal (ELK3): 1.52 fold enrichment (6-mer frequency, TF over GST control) | binding signal (FEV): 1.68 fold enrichment (6-mer frequency, TF over GST control) | binding signal (ETV5): 1.57 fold enrichment (6-mer frequency, TF over GST control) | binding signal (HSF1): 1.13 fold enrichment (6-mer frequency, TF over GST control) | binding signal (SPIC): 1.38 fold enrichment (6-mer frequency, TF over GST control) | binding signal (ELF4): 1.44 fold enrichment (6-mer frequency, TF over GST control) | binding signal (ELK4): 1.38 fold enrichment (6-mer frequency, TF over GST control) | binding signal (ETV2): 1.32 fold enrichment (6-mer frequency, TF over GST control) | binding signal (ELF3): 1.7 fold enrichment (6-mer frequency, TF over GST control) | binding signal (ETV1): 1.63 fold enrichment (6-mer frequency, TF over GST control)
